# According to the supplement of paper PMC6555819:
# Key:
# Experiment in all cases: PBM binding z-score (relative to random genomic background probes); higher = stronger binding; sequences stand for … in GC…GCGATTGACAGCGTAGAATGAAGG
# [1] = system: FXR:RXRa (NR concentration 270 nM, RXRa partner concentration 90 nM)
# Method in brief: (§1)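 The probes on custom Agilent 4×180K protein-binding microarrays were double-stranded, with 34-nt variable regions bearing direct-repeat seeds, single-nucleotide variants, half-site ablations and random human genomic background sequences. Incubation lasted 1 h with ligand-free nuclear receptor dimers in PBS pH 7.4, 2% milk, 0.02% Triton X-100, 1 mM DTT, 0.2 mg/mL BSA and 0.4 mg/ml salmon testes DNA. Antibodies against each partner (one per run) detected bound dimers, and fluorescence scans were regression-normalized. Binding z-scores take the random background probes as reference.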
# [2] = system: LXRa:RXRa (NR concentration 270 nM, RXRa partner concentration 90 nM)
# Method in brief: as §1
# [3] = system: LXRa homodimer (NR concentration 270 nM)
# Method in brief: as §1
# [4] = system: LXRb:RXRa (NR concentration 270 nM, RXRa partner concentration 90 nM)
# Method in brief: as §1
# [5] = system: LXRb homodimer (NR concentration 270 nM)
# Method in brief: as §1
# [6] = system: PPARa:RXRa (NR concentration 270 nM, RXRa partner concentration 90 nM)
# Method in brief: as §1
# [7] = system: PPARg:RXRa (NR concentration 180 nM, RXRa partner concentration 90 nM)
# Method in brief: as §1
# [8] = system: PPARg:RXRa 270nM:90nM, anti-RXR (NR concentration 270 nM, RXRa partner concentration 90 nM)
# Method in brief: as §1
# [9] = system: PPARg:RXRa 30nM:10nM, anti-RXR (NR concentration 30 nM, RXRa partner concentration 10 nM)
# Method in brief: as §1
# [10] = system: PPARg:RXRa 90nM:30nM, anti-RXR (NR concentration 90 nM, RXRa partner concentration 30 nM)
# Method in brief: as §1
# [11] = system: PPARg:RXRa DBDmut IVT, anti-RXR (DBD mutation: RXRa K156A/R161A, NR concentration 270 nM, RXRa partner concentration 90 nM)
# Method in brief: as §1
# [12] = system: PPARg:RXRa IVT, anti-PPARg (NR concentration 270 nM, RXRa partner concentration 90 nM)
# Method in brief: as §1
# [13] = system: PPARg DBDmut:RXRa IVT, anti-PPARg (DBD mutation: PPARg1 K132A/R137A, NR concentration 270 nM, RXRa partner concentration 90 nM)
# Method in brief: as §1
# [14] = system: PPARg DBDmut IVT, anti-PPARg (DBD mutation: PPARg1 K132A/R137A, NR concentration 270 nM)
# Method in brief: as §1
# [15] = system: PPARg homodimer (NR concentration 180 nM)
# Method in brief: as §1
# [16] = system: PXR:RXRa (NR concentration 270 nM, RXRa partner concentration 90 nM)
# Method in brief: as §1
# [17] = system: PXR homodimer (NR concentration 270 nM)
# Method in brief: as §1
# [18] = system: RARa:RXR (NR concentration 270 nM, RXRa partner concentration 90 nM)
# Method in brief: as §1
# [19] = system: RARa homodimer (NR concentration 270 nM)
# Method in brief: as §1
# [20] = system: RARb:RXRa (NR concentration 270 nM, RXRa partner concentration 90 nM)
# Method in brief: as §1
Sequence,PBM binding z-score [1],PBM binding z-score [2],PBM binding z-score [3],PBM binding z-score [4],PBM binding z-score [5],PBM binding z-score [6],PBM binding z-score [7],PBM binding z-score [8],PBM binding z-score [9],PBM binding z-score [10],PBM binding z-score [11],PBM binding z-score [12],PBM binding z-score [13],PBM binding z-score [14],PBM binding z-score [15],PBM binding z-score [16],PBM binding z-score [17],PBM binding z-score [18],PBM binding z-score [19],PBM binding z-score [20]
CCTTACGGGTCACTCCAGGTTAGAGCATCGGAGT,4.5,6.91,0.78,4.42,0.148,4.23,3.19,3.7,0.828,2.54,2.67,3.37,-0.182,-0.0184,1.58,4.28,0.36,3.52,0.0194,3.64
CCTACTGGGCCACAAAAGGTCATTGATTCAGTGA,3.28,5.83,5.25,4.37,0.347,4.79,4.35,4.41,1.88,3.74,5.38,5.41,0.516,0.121,2.8,5.02,1.16,4.9,0.618,3.95
ACTTACGGGTCAGCGAGGTTATAGCACGCGTATA,4.94,3.87,0.399,3.41,0.42,4.9,3.94,4.15,1.13,2.59,1.92,3.48,0.822,0.254,1.62,4.18,1.12,4.25,0.477,4.09
ATCTCCAGGTAAAGATAGTTCAGTGAATGCAAAT,0.234,4.39,0.615,0.852,0.602,0.316,0.194,0.28,0.232,-0.042,0.28,0.419,1.11,1.09,0.798,1.1,1.1,0.0525,1.34,0.907
CGTCCAAGGTCAGCAGGTCATTGAAAGCGACGTG,6.58,4.67,1.51,3.86,-0.214,5.46,5.09,4.94,1.14,3.42,2.83,3.78,0.265,-0.0575,3.28,4.51,0.829,5.89,0.397,5.51
TCTGCTAGGTCAGTTAGTCAGCTAACGAGCTGCC,0.761,0.452,-0.662,0.131,-0.11,0.983,-0.0973,1.33,1.2,1.46,2.31,2.39,0.967,0.0395,-0.199,0.00438,-0.871,0.377,-0.653,2.89
CAAACTAGGTCATAGGTCAAAGTCGAGCCAACCA,7.12,5.85,3.78,5.36,1.14,7.84,12.8,10.5,11.6,12,8.12,8.93,3.18,1.68,3.4,5.05,0.241,7.38,0.929,4.76
CGTCCAAGGTCAAAGGTAAGTGAAGAGATGACGG,7.07,5.81,0.609,4.33,0.945,6.03,7.34,7,5.4,6.76,3.99,4.46,0.556,-0.194,2.19,4.69,0.799,5.9,0.423,5.23
GGAACGAGGGCAAAGTTGATTGCATCTGTCGACG,1.25,0.976,-0.336,0.888,-0.546,3.9,6.23,6.84,5.63,6.92,4.27,4.05,0.0713,-0.581,0.375,1.16,0.179,1.39,-0.237,2.18
CTCGAAAGGTCGTGCTCAGGTGAGGATACCAAAC,5.21,3.76,0.268,3.22,-0.12,4.86,2.79,4.04,0.853,2.43,0.783,1.73,-0.368,0.176,1.74,3.15,0.182,3.92,0.325,3.94
ACTCGGAGGACACAGGTCAGAGCTACGCCAGTGA,1.4,1.18,0.294,0.96,-0.518,2.18,2.85,3.06,1.09,2.71,0.556,1.45,-0.673,0.431,1.35,1.09,-0.155,1.8,0.347,2.89
ACAATTAGTTGACTTAGGGCAACCGATACGACGC,0.279,0.33,0.565,0.0599,0.612,0.00256,1.03,0.396,0.353,0.139,0.0819,0.506,0.981,1.45,0.921,-0.00518,0.761,0.318,0.646,0.888
TCTTATAGGTAATACAGGTGAAAGTCGGCATCTA,1.18,1.45,0.636,1.17,0.858,2.06,1.26,2.8,3.97,3.16,4.02,3.44,1.76,1.72,1.19,0.981,0.463,1.37,1.47,0.816
TAGCCTAGGTCAGATCGGGCCAGTATTCGCTATA,2.53,1.19,-0.155,0.7,-0.147,1.71,0.0951,0.687,-0.284,-0.025,0.568,1.66,-0.683,-1.02,0.109,1.28,-0.946,0.894,-0.762,3.14
AGAACGAGGGCACGCTGAGTTGATTGCAGAGTAG,0.793,0.4,-0.818,-0.114,-1.35,1.94,1.71,1.83,0.402,1.15,4.08,3.53,0.256,0.126,0.222,1.56,-0.0942,0.717,-0.751,2.36
